# Measured values as given in the antibiotic and cytotoxicity screens of Wong et al. (2023).
# Out of some 39,000 compounds screened, about 3,300 (8.5%) were called active. The full list was thinned out, with actives kept by preference.
# Tested on: HepG2
# Assay: cytotoxicity call (relative viability < 0.9)
# Conditions: 10 µM
row,Compound,cytotoxicity call
1,Cc1cccc(C)c1NC(=O)C1CCCCN1C.Cl (stereo not drawn),inactive
2,C[C@@H]1CN([C@@H](C)CO)C(=O)c2cc(NS(=O)(=O)c3cn(C)cn3)ccc2O[C@@H](C)CCCCO[C@H]1CN(C)C,inactive
3,Cc1ccc(C(=O)c2ccc(Oc3ccccc3)cc2)cc1,inactive
4,Cc1cc(C=Cc2ccc3cc(N(C)C)ccc3[n+]2C)c(C)n1-c1ccccc1.O=C([O-])c1cc2ccccc2c(Cc2c(O)c(C(=O)O)cc3ccccc23)c1O,active
5,COc1ncc(NC(=O)C2CC2)c(OC)n1,inactive
6,Cc1cc(C(=O)Nc2cccc3c2O[C@H](CN(C)C(=O)NC(C)C)[C@@H](C)CN([C@@H](C)CO)C3=O)n(C)n1,inactive
7,C[C@@H]1CN([C@@H](C)CO)C(=O)Cc2cc(NC(=O)Nc3cccc4ccccc34)ccc2O[C@H]1CN(C)Cc1ccncc1,inactive
8,CCOc1ccc(S(=O)(=O)[O-])c2cccnc12.[Na+],inactive
9,CN(C)CCC(c1ccc(Cl)cc1)c1ccccn1.O=C(O)C=CC(=O)O (stereo not drawn),active
10,COc1ccc2c3c([nH]c2c1)[C@H](CO)N(CC1CCCC1)C[C@]13CCN(CC1)C(=O)Nc1cccc(c1)F,inactive
11,O=C(C[C@H]1CC[C@H](NS(=O)(=O)c2ccccc2)[C@@H](CO)O1)NCc1ccncn1,inactive
12,C[C@@H]1CN([C@@H](C)CO)C(=O)c2cc(C#CC3(O)CCCC3)cnc2O[C@@H]1CN(C)C(=O)Cc1cccnc1,inactive
13,Cc1ccc(S(=O)(=O)Nc2ccc3c(c2)C(=O)N([C@@H](C)CO)C[C@H](C)[C@@H](CN(C)Cc2ccc(C(F)(F)F)cc2)OCCCC[C@@H](C)O3)cc1,active
